Compound activity as filed in PubChem BioAssay.
D2 PAM-1 = positively modulates the human D2 dopamine receptor allosterically. 340,000 compounds, 0.34% hits. HEK293 T-REx D2, calcium flux, EC20 dopamine potentiation. potentiation, % at 10 µM. AID 485347. P14416;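 active = potentiation over 3 SD above the plate norm, cut at about 30% in these data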; also: 0% is about no effect
Target sequence (P14416 whole entry, looked up): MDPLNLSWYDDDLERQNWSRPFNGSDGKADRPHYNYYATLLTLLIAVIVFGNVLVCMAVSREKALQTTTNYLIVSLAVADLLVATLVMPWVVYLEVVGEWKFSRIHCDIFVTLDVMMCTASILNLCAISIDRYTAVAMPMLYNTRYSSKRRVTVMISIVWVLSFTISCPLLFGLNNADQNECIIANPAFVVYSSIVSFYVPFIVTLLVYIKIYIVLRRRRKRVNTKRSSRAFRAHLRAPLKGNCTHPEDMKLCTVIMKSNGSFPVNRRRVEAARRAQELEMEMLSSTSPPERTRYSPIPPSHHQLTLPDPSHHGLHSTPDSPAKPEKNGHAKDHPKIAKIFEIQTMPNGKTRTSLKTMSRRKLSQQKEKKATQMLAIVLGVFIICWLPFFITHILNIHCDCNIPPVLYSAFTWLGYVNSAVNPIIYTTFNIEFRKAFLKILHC
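Tetracycline-induced HEK293 T-REx cells force-coupled to calcium signalling expressed D2; compounds were pin-added after a 10 s baseline, read kinetically 180 s, then an EC20 dopamine challenge followed with a further 180 s calcium read.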
D2 ag-1 = activates the human D2 dopamine receptor | DiscoveRx PathHunter D2 beta-arrestin, luminescence, 90 min; 100% = 57 uM dopamine signal | activation, % (concentration not given with the values) | 360,000 compounds, 0.084% hits; in the data active = activation above about 40%
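DiscoveRx PathHunter D2 beta-arrestin cells (2,100/well) attached overnight, then compound-stimulated 90 min at 37 C in HBSS/10 mM HEPES/0.1% Tween-20 buffer; beta-galactosidase complementation read by luminescence after 1 h at ambient temperature. Dopamine 57 uM final (EC100) as control.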
D2 antag = antagonists of human D2 dopamine receptor. 340,000 compounds, 2% hits. HEK293 TREx D2 cells, calcium flux, dopamine EC80. inhibition, % at 10 µM; in the data active = inhibition above about 30%; inactive = below that, where a call was filed; also: 0% is about no effect
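Tetracycline-induced HEK293 T-REx cells expressing D2 force-coupled to calcium signalling were dye-loaded, exposed to compound for 180 s, then challenged with an EC80 of dopamine; calcium flux was followed kinetically for a further 180 s.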
D2 ag-2 = activates the human D2 dopamine receptor; P14416; HEK293 T-REx D2 cells, calcium flux agonist mode; activation, % at 2 µM; 340,000 compounds, 0.53% hits;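 active = activation over 3 SD above normal in the single-dose calcium agonist read, cut at about 30% in these data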; also: 0% is about no effect
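In this primary screen, compounds producing a positive calcium signal within 180 s of addition to tetracycline-induced, force-coupled HEK293 Trex D2 cells are flagged; cells are dye-loaded with a no-wash calcium kit beforehand.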
D2 PAM-2 = human D2 receptor positive allosteric modulation; 360,000 compounds, 0.23% hits; DiscoveRx D2 beta-arrestin cells, luminescence, 90 min; 100% = 57 uM dopamine signal; AID 624464; potentiation, % (test concentration not listed); P14416; in the data active = potentiation above about 50%
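D2 cells co-treated with compound plus 50 nM dopamine (EC20) for 90 min at 37 deg C to detect potentiation. Beta-arrestin recruitment was read as enzyme-fragment luminescence after 1 h at ambient temperature. Full response was set by 57 uM dopamine.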
* = called active by the depositor; ? = inconclusive; nt = no result given. Most compounds without a hit are left out; they make up all but 2.4% or so of the library.

SMILES	D2 PAM-1	D2 ag-1	D2 antag	D2 ag-2	D2 PAM-2
Cc1nn(CCO)c2c1C(=O)CCC2	-1	-2	20	0	-1
COC(=O)c1cc(NC(=O)CN(c2cccc(OC)c2)S(=O)(=O)c2ccccc2)ccc1Cl	3	-2	13	2	-11
O=C(O)CCC(=O)N1CCc2cc(S(=O)(=O)N3CCC(Cc4ccccc4)CC3)ccc21	1	-4	34*	1	-4
COc1ccc(C(=O)CCN2CCN(c3ccc(OC)cc3)CC2)cc1	-15	0	31*	1	-17
O=C(COc1ccc2ccccc2c1)NNC(=O)Cc1ccccc1	1	-1	-12	0	-6
CCOC(=O)N1CCN(C(=O)CSc2nnc(Cc3ccccc3)o2)CC1	31*	-2	-1	1	3
CCOc1ccc(NC(=O)NCc2ccccn2)cc1	10	0	6	1	-1
COc1cc(C)c(CN2CCC(Cc3ccccc3)CC2)cc1C	-19	-5	nt	nt	-7
Cc1ccc(CN2C(=O)CCC2C(=O)NCCN2CCN(c3cccc(Cl)c3)CC2)cc1 (centres undefined)	-19	0	44*	13	-5
Cc1c(C)n(C)c2ccc(C(=O)N3CCN(c4ccccc4)CC3)cc12	-6	-2	nt	1	2
CCN(C1CCCCC1)S(=O)(=O)c1ccc(S(=O)(=O)NCCc2ccncc2)cc1	0	0	32*	-2	-6
Cc1cc(/C=N\NC(=O)CC(=O)NC2CCCCC2)c(C)n1-c1ccc(Cl)cc1	5	-2	-3	-2	-19
CN(Cc1ccccc1)Cc1c[nH]c2ccccc12	-23	-4	35*	-1	-45
CC(=O)C(=Nc1ccccc1Cl)NNc1ccc(Cl)cc1	34*	?	1	1	?
Cc1ccc(-c2ccc(CCC(=O)O)n2NC(N)=S)cc1	4	0	-8	2	-20
CC1(C)CC(=O)c2c(Cc3ccccc3)n[nH]c2C1	-6	0	8	0	-10
Cc1ccc(/C=N/NC(=O)CSc2nnc(-c3ccc(Cl)cc3)n2-c2ccc(Cl)cc2)o1	0	15	5	1	84*
Cc1cccc(N2CCN(CC3CCCCC3)CC2)c1C	-38	-4	73*	1	-5
O=C(NCc1ccccc1CN1CCCC1)c1cccc(S(=O)(=O)N2CCOCC2)c1	-14	-3	49*	0	-35
O=C(NC12CC3CC(CC(C3)C1)C2)N1CCN(c2ccccn2)CC1	-2	1	31*	36*	-8
Cc1ccc(CNC(=O)Cn2c(=O)cc(-c3ccccc3)c3c(C)nn(C)c32)cc1	-4	nt	nt	1	nt
CC(NC(=O)CCCCCNC(=O)N1CCn2c1nc1ccccc12)c1ccccc1 (centres undefined)	5	-3	-3	-1	-2
Cc1nc2n(COCCO)cnn2c(=O)c1Br	0	-5	16	0	-2
O=C(NCCS(=O)(=O)N1CCN(c2ccccc2)CC1)c1cccc(F)c1	-8	2	5	2	1
CCCCCn1c(S(=O)(=O)O)nc2ccccc21	-10	0	-11	0	3
SMILES	D2 PAM-1	D2 ag-1	D2 antag	D2 ag-2	D2 PAM-2
COC(=O)CC(NS(=O)(=O)c1cccs1)c1cccc2ccccc12 (centres undefined)	2	-2	46*	0	-3
O=C(CSc1ccc(S(=O)(=O)N2CCCCC2)cn1)Nc1ccccc1Br	10	41*	3	-1	1
CCOc1cc(C)nc(N2CCN(C3CCCCC3)CC2)n1	7	-1	40*	1	-18
COc1ccc([N+](=O)[O-])cc1C(=O)C(=O)c1ccccc1	18	-6	-4	-1	-5
COc1ccccc1/C=C/CN1CCC(Oc2ccc(C(=O)N3CCCCC3)cc2)CC1	-35	1	69*	0	-34
COc1ccc(Cn2c(-c3ccc(C)cc3)nc3c(c(=O)c4ccccc4n3C)c2=O)cc1	-3	-3	37*	0	-12
Cc1c(Cl)cccc1NC(=S)N1CCN(Cc2ccccc2)CC1	7	-2	0	0	-21
COc1ccc(S(=O)(=O)c2cc3cc(OC)ccc3oc2=O)cc1	-6	nt	nt	0	nt
COc1cc(CNc2cccc3[nH]c(C(F)(F)F)nc23)cc(OC)c1	3	1	-5	-4	-12
CCOC(=O)c1c(C)[nH]c(C(=O)Cn2c(=O)oc3ccccc32)c1C	-10	-1	6	0	-27
O=C(Nc1cccc(S(=O)(=O)N2CCOCC2)c1)c1ccc(N2CCCC2=O)cc1	-12	0	11	1	-1
Cc1cccc(C)c1N1C(=O)CC(N(O)c2ccccc2)C1=O (centres undefined)	-5	7	-19	-1	51*
CSCCC(NS(=O)(=O)c1ccc(Cl)cc1)C(=O)OCC(=O)c1c(C)[nH]c2ccccc12 (centres undefined)	5	7	-8	-1	8
COc1ccccc1CCC(=O)OCC(=O)Nc1cc(S(=O)(=O)N2CCOCC2)ccc1C	-6	-3	33*	2	-23
O=C(CCNC(=O)c1ccc(Br)cc1)Nc1cccc(S(=O)(=O)N2CCCC2)c1	-1	-4	38*	-1	-26
COc1ccc(CCN2C(=O)CC(N3CCN(S(=O)(=O)c4ccccc4)CC3)C2=O)cc1 (centres undefined)	31*	0	8	0	-26
OCCC1CN(Cc2cccn2-c2ncccn2)CCN1Cc1ccccc1 (centres undefined)	6	-1	31*	-2	-14
COc1ccc2c(c1)-c1nc(NC(=O)c3ccco3)sc1CC2	2	3	5	-1	1
CCn1cnc2c(cnn2-c2ccccc2)c1=O	-9	0	26	-1	-3
Cc1ccc(/C=N/NC(=O)C2CC(=O)N(c3ccccc3)C2)s1 (centres undefined)	-8	-4	-18	-1	-22
C=CCN(CC=C)S(=O)(=O)c1ccc(F)cc1	-13	-1	31*	1	11
O=C(c1ccc(Br)c([N+](=O)[O-])c1)N1CCN(Cc2ccccc2)CC1	4	0	-5	1	-5
Cc1ccc(-c2cc(C(=O)Nc3cc(C(=O)O)ccc3C)c3ccccc3n2)cc1	32*	-2	-30	0	5
Nc1nonc1-c1nc2ccccc2n1CC(=O)N1CCN(c2ccc(F)cc2)CC1	50*	1	-30	1	-11
Cc1[nH]c2ccccc2c1NC(=O)CN1CCN(Cc2ccc3c(c2)OCO3)CC1	-3	nt	-14	11	nt
Clc1ccc(N=c2ssnc2Cl)nc1	-8	-1	-5	1	103*
